Measurements: PubChem BioAssay (EPA / NIEHS)
Where a structure was tested more than once in an assay, its records may differ in their call. Activity calls are given as the source filed them. How the source made its calls: active means hit-call score of the fitted dose curve at least 0.9, where 1 is the maximum; inactive means score below 0.9.

Legend:
[1] = biological target: Transcription factor E2F1 (Homo sapiens) (UniProt Q01094); test: ATG_E2F_CIS: Attagene CIS-FACTORIAL HepG2 Assay for human E2F Transcription Factor 1 (AID 2282935); conditions: HepG2 Attagene cis-reporter, E2F reporter RNA transcripts; actives raise or lower the signal
Transcription factor E2F1 (Homo sapiens), sequence (Q01094 whole entry, looked up): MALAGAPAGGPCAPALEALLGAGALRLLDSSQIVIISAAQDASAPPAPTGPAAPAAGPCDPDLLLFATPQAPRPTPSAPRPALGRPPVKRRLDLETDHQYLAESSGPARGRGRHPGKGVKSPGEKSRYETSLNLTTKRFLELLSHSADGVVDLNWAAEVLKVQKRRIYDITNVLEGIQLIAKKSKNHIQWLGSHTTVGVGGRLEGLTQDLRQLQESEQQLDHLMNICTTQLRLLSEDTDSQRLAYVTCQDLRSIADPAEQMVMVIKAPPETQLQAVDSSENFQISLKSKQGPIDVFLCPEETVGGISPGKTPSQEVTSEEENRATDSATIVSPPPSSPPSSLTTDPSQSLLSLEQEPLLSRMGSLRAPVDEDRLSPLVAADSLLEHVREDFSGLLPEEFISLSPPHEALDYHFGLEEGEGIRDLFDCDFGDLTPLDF
How it was run: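 Liver-derived HepG2 cells expressing transfected promoter-driven reporter units received test chemical for 24 hours. Signal gains or losses were fitted bidirectionally against DMSO.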

[2] = ATG_E_Box_CIS: Attagene CIS-FACTORIAL HepG2 Assay for human Enhancer Box (E-box) (AID 2282936); conditions: HepG2 E-box cis-reporter transcription, actives raise or lower the signal
How it was run: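 In this cell-based setup, HepG2 cells bearing transfected promoter-driven reporter units were exposed to chemicals for 24 h; reporter transcripts were amplified, 6-FAM-labelled, cut with HpaI and sized by capillary electrophoresis.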

[3] = ATG_M_61_CIS: Attagene CIS-FACTORIAL HepG2 Assay for M61 Transcription Factor (Internal Marker) (AID 2282937); conditions: HepG2 Attagene CIS-FACTORIAL M61 internal marker reporter; actives raise or lower the signal
How it was run: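 Readout is reporter mRNA by RT-PCR, fluorescent primer extension and capillary electrophoresis, with gain or loss fitted relative to DMSO. Transfected HepG2 cells carrying endogenous-TF-driven cis reporters were exposed to chemicals for 24 hours.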

[4] = ATG_EGR_CIS: Attagene CIS-FACTORIAL HepG2 Assay for human Early Growth Response 1 (EGR1) (AID 2282938); conditions: HepG2 Attagene CIS-FACTORIAL EGR reporter mRNA; actives raise or lower the signal
How it was run: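 After 24 h compound exposure, RNA from reporter-transfected HepG2 cells was reverse-transcribed, PCR-amplified, fluorescently labelled and resolved by capillary electrophoresis. EGR1 reporter transcript changes, up or down, were fitted against DMSO, reflecting endogenous transcription-factor activity.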

[5] = ATG_M_19_CIS: Attagene CIS-FACTORIAL HepG2 Assay for M19 Transcription Factor (Internal Marker) (AID 2282939); conditions: HepG2 Attagene CIS-FACTORIAL M19 internal marker reporter; actives raise or lower the signal
How it was run: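 Chemical-treated HepG2 (24 h) with MRTU constructs; reporter transcripts detected by fluorescent RT-PCR fragment analysis on capillary electrophoresis. Internal background marker, DMSO as baseline.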

[6] = ATG_ERE_CIS: Attagene CIS-FACTORIAL HepG2 Assay for Estrogen Response Element (ERE) (AID 2282940); conditions: HepG2 ERE cis-reporter, Attagene RNA transcript; actives raise or lower the signal
How it was run: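 Human liver cells (HepG2) bearing transiently transfected, promoter-regulated reporter units were exposed 24 h. Reporter mRNA induction was detected by capillary electrophoresis of labelled RT-PCR products and fitted bidirectionally to DMSO.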

[7] = ATG_Ets_CIS: Attagene CIS-FACTORIAL HepG2 Assay for human Erythroblast Transformation Specific (ETS) (AID 2282941); conditions: HepG2 ETS cis-reporter transcription, actives raise or lower the signal
How it was run: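 RT-PCR/capillary electrophoresis fluorescence read-out of reporter mRNA; HepG2 transient multi-reporter transfection; 24 h compound exposure; gain or loss of signal fitted bidirectionally relative to DMSO.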

[8] = biological target: Hepatocyte nuclear factor 3-beta (Homo sapiens) (UniProt Q9Y261); test: ATG_FoxA2_CIS: Attagene CIS-FACTORIAL HepG2 Assay for human Forkhead box A2 (FOXA2) (AID 2282942); conditions: HepG2 cis-reporter transcription factor activity, 24 h; actives raise or lower the signal
Hepatocyte nuclear factor 3-beta (Homo sapiens), sequence (Q9Y261 whole entry, looked up): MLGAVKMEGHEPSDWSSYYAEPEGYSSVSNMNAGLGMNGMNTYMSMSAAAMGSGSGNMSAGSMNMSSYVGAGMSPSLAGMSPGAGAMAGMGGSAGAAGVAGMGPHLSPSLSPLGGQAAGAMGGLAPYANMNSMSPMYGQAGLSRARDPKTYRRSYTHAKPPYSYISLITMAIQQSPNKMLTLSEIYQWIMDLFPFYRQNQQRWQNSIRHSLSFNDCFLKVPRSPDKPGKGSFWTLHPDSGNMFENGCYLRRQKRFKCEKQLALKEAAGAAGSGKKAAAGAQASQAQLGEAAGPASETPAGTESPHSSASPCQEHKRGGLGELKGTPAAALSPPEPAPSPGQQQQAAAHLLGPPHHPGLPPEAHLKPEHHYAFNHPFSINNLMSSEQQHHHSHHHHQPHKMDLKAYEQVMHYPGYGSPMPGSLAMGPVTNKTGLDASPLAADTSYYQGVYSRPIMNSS
How it was run: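 Endogenous transcription factor activity is captured via cis-element-driven reporter transcripts in transfected HepG2. Total RNA taken at 24 h post-dosing; labelled RT-PCR products resolved by capillary electrophoresis. Gain or loss fitted versus DMSO.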

[9] = ATG_FoxO_CIS: Attagene CIS-FACTORIAL HepG2 Assay for human Forkhead box O (FoxO) (AID 2282943); conditions: HepG2 Attagene cis-reporter, FoxO element, mRNA; actives raise or lower the signal
How it was run: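 Transfected HepG2 reporter cells exposed to test chemical for 24 h; reporter RNA measured by reverse transcription, PCR and fluorescent capillary electrophoresis; curves fitted for increases and decreases against DMSO.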

[10] = ATG_GLI_CIS: Attagene CIS-FACTORIAL HepG2 Assay for human Zinc Finger Protein GLI1 (AID 2282945); conditions: HepG2, Attagene cis-factorial reporter mRNA, GLI element; actives raise or lower the signal
How it was run: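 Transiently transfected HepG2 cells report endogenous transcription factor activity via cis-element-driven reporter units. After 24 h compound exposure, reporter mRNA was measured by RT-PCR with capillary electrophoresis; bidirectional fitting against DMSO baseline.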

[11] = biological target: Bile acid receptor (Homo sapiens) (UniProt Q96RI1); test: ATG_IR1_CIS: Attagene CIS-FACTORIAL HepG2 Assay for human Nuclear Receptor Subfamily 1 Group H Member 4 (NR1H4), IR1 submotif (AID 2282946); conditions: IR1 reporter transcription, actives raise or lower the signal
Bile acid receptor (Homo sapiens), sequence (Q96RI1 whole entry, looked up): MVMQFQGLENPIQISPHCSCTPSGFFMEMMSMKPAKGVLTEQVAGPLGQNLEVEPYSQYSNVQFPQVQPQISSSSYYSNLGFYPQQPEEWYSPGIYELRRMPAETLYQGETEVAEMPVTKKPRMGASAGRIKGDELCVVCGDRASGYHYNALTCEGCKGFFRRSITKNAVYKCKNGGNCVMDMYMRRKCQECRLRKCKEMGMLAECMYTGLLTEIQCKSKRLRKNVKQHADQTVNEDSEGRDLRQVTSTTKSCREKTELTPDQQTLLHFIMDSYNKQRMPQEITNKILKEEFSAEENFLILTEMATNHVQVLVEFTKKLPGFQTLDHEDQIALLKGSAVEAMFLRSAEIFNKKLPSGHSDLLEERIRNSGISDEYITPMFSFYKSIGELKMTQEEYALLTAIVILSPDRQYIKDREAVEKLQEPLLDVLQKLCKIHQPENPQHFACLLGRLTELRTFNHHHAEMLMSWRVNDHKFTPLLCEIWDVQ
How it was run: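 Fluorescence of capillary-separated, HpaI-digested RT-PCR reporter products gave IR1-element mRNA induction in HepG2 cells 24 h after dosing. Endogenous transcription factors drove the cis-regulated reporters; activity was fitted bidirectionally against DMSO.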

[12] = ATG_GRE_CIS: Attagene CIS-FACTORIAL HepG2 Assay for human Glucocorticoid Response Elements (GRE) (AID 2282947); conditions: HepG2 GRE cis-reporter, Attagene multiplex mRNA; actives raise or lower the signal
How it was run: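 Fluorescence intensity of reporter-specific cDNA fragments, separated by capillary electrophoresis, provides the signal. Constructs carry cis-regulating promoters in transiently transfected HepG2 liver cells; 24 h incubation; fitting is bidirectional against DMSO.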

[13] = ATG_ISRE_CIS: Attagene CIS-FACTORIAL HepG2 Assay for human Interferon Regulatory Factor 1 (IRF1) binding to an Interferon-Stimulated Response Element (ISRE) (AID 2282948); conditions: HepG2 ISRE cis-reporter (Attagene), mRNA transcription readout; actives raise or lower the signal
How it was run: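 Read-out: fluorescent RT-PCR products resolved by capillary electrophoresis, reporting endogenous transcription factor activity via ISRE-driven reporter mRNA in transfected HepG2 cells dosed for 24 h; gain or loss fitted relative to DMSO.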

[14] = ATG_M_32_CIS: Attagene CIS-FACTORIAL HepG2 Assay for M32 Transcription Factor (Internal Marker) (AID 2282949); conditions: HepG2 Attagene cis-factorial M32 reporter, mRNA; actives raise or lower the signal;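 further: background control marker of the multiplexed CIS panel rather than a real target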
How it was run: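 HepG2 human liver cells transiently transfected with cis-promoter-driven multiple reporter transcription units, dosed 24 h. Reporter mRNA quantified by RT-PCR, FAM-labelled primer extension, HpaI digest and capillary electrophoresis; bidirectional fit versus DMSO baseline.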

[15] = ATG_M_06_CIS: Attagene CIS-FACTORIAL HepG2 Assay for M06 Transcription Factor (Internal Marker) (AID 2282950); conditions: HepG2 Attagene CIS-FACTORIAL M06 internal marker reporter; actives raise or lower the signal
How it was run: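 Cells (HepG2, transiently carrying cis-driven reporter units) receive chemical for 24 h before RNA isolation. Reporter cDNA is PCR-amplified, FAM-labelled by primer extension, HpaI-digested and sized on a capillary analyser.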

[16] = biological target: Hypoxia-inducible factor 1-alpha (Homo sapiens) (UniProt Q16665); test: ATG_HIF1a_CIS: Attagene CIS-FACTORIAL HepG2 Assay for human Hypoxia Inducible Factor 1 (HIF1A) (AID 2282951); conditions: HepG2 Attagene cis-factorial HIF1a reporter transcription; actives raise or lower the signal
Hypoxia-inducible factor 1-alpha (Homo sapiens), sequence (Q16665 whole entry, looked up): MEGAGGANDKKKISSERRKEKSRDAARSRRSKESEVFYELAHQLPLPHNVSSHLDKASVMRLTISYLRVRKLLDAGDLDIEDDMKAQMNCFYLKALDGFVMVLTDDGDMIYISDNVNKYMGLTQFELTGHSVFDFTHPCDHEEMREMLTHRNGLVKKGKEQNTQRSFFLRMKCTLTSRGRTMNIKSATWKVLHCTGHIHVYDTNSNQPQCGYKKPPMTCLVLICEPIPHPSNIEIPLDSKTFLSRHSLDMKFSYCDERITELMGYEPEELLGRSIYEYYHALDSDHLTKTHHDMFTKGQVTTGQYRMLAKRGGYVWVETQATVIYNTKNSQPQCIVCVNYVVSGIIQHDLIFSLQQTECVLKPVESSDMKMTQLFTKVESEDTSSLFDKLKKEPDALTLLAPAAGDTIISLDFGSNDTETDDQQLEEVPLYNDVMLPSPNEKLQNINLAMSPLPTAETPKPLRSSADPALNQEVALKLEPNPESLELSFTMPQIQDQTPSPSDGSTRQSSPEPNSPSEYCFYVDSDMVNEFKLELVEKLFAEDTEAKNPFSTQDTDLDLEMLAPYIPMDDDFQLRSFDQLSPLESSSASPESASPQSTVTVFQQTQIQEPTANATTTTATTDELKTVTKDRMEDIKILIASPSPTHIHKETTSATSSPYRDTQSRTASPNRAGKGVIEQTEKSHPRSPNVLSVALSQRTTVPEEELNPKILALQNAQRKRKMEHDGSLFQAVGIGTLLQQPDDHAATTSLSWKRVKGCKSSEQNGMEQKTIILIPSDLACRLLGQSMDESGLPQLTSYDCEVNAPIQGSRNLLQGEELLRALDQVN
How it was run: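 Activity is fitted in both directions relative to DMSO. Reporter transcripts are read by RT-PCR, fluorescent primer extension and capillary electrophoresis after 24 h chemical treatment. The cells are HepG2 carrying transiently transfected cis-element-driven reporter units responding to endogenous factors.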

[17] = biological target: Heat shock factor protein 1 (Homo sapiens) (UniProt Q00613); test: ATG_HSE_CIS: Attagene CIS-FACTORIAL HepG2 Assay for human Heat Shock Transcription Factor 1 (HSE) (AID 2282953); conditions: HepG2 HSE cis-reporter, Attagene RNA transcription; actives raise or lower the signal
Heat shock factor protein 1 (Homo sapiens), sequence (Q00613 whole entry, looked up): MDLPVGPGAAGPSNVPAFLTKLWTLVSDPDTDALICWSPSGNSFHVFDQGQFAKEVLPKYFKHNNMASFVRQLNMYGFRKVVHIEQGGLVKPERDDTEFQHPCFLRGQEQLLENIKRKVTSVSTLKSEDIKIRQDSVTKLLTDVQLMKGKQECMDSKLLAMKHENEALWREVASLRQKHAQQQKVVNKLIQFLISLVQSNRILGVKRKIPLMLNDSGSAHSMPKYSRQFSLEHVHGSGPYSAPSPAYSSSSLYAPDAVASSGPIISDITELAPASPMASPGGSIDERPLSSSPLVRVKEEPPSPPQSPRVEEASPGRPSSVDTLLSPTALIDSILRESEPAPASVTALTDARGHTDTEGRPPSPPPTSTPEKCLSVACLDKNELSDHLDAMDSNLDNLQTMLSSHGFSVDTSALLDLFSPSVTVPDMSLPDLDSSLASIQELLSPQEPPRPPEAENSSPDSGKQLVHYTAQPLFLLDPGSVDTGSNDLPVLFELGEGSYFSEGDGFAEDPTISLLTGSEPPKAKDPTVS
How it was run: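 Liver-derived HepG2 cells carry transiently introduced multiple reporter units governed by cis promoters. Reporter RNA measured 24 h post-dose through reverse transcription, PCR amplification, fluorescent labelling and capillary electrophoresis, normalised to DMSO.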

[18] = ATG_MRE_CIS: Attagene CIS-FACTORIAL HepG2 Assay for human Metal Responsive Element (MRE) (AID 2282954); conditions: HepG2 MRE cis-reporter transcription, Attagene multiplex; actives raise or lower the signal
How it was run: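 Measured here is mRNA induction from an MRE cis-element reporter in HepG2 after 24 h, quantified by fluorescence of labelled RT-PCR products on capillary electrophoresis; gain- and loss-of-signal fits use DMSO as baseline.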

[19] = biological target: Hepatocyte nuclear factor 6 (Homo sapiens) (UniProt Q9UBC0); test: ATG_HNF6_CIS: Attagene CIS-FACTORIAL HepG2 Assay for human Hepatocyte Nuclear Factor 6 (HNF6) (AID 2282952); conditions: HepG2 Attagene cis-factorial HNF6 reporter transcription; actives raise or lower the signal
Hepatocyte nuclear factor 6 (Homo sapiens), sequence (Q9UBC0 whole entry, looked up, the tested form may be a part): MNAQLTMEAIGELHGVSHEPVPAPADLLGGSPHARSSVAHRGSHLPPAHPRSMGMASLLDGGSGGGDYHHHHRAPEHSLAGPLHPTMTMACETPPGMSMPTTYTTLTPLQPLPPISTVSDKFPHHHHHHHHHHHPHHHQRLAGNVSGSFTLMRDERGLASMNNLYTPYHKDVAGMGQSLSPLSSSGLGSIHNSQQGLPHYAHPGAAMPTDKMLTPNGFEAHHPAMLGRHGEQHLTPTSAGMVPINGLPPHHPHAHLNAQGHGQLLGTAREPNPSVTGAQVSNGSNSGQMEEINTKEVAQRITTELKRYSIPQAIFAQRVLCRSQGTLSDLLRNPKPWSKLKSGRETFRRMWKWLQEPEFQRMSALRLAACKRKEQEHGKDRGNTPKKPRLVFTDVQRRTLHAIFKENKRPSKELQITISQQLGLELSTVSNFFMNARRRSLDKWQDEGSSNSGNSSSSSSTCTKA
How it was run: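 Readout: fluorescent reporter-transcript fragments resolved by capillary electrophoresis after RT-PCR, reflecting endogenous factor activity in transfected HepG2. Exposure 24 h. Gain or loss of signal fitted bidirectionally against DMSO.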

[20] = ATG_GATA_CIS: Attagene CIS-FACTORIAL HepG2 Assay for human GATA Binding Protein (AID 2282944); conditions: HepG2 GATA cis-element reporter, Attagene multiplex mRNA; actives raise or lower the signal
How it was run: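 Transfected cis-reporter HepG2 cells were treated with chemicals for 24 hours. Total RNA was then converted to cDNA, amplified with reporter-specific primers and analysed by fluorescent capillary electrophoresis, using DMSO-treated wells as baseline.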

Measured: AC50

CCNc1nc(Cl)nc(NCC)n1
not listed: [19] | [20]
inactive: all other assays above

COc1cnc(OC)n2nc(NS(=O)(=O)c3c(OCC(F)F)cccc3C(F)(F)F)nc12
not listed: [11] | [20]
inactive: all other assays above

COC(=O)C=C(C)OP(=O)(OC)OC
not listed: [19] | [20]
inactive: all other assays above

N#CC(CCc1ccc(Cl)cc1)(Cn1cncn1)c1ccccc1 (centres undefined)
not listed: [11] | [19] | [20]
inactive: all other assays above

COc1nc(C)nc(NC(=O)NS(=O)(=O)c2ccccc2CCC(F)(F)F)n1
not listed: [11] | [19] | [20]
inactive: all other assays above

N#Cc1nn(-c2c(Cl)cc(C(F)(F)F)cc2Cl)c(N)c1S(=O)C(F)(F)F (centres undefined)
active: [2] 29 µM | [12] 29 µM | [18] 38.8 µM
inactive: [1] | [2] | [3] | [5] | [6] | [7] | [8] | [9] | [20] | [10] | [12] | [13] | [14] | [15] | [16] | [18]

COC(=O)C(C)Oc1ccc(Oc2ccc(Cl)cc2Cl)cc1 (centres undefined)
not listed: [6] | [11] | [19]
inactive: all other assays above
